Screens (PubChem)
ERp5 block – inhibitors of ERp5-driven insulin aggregation, primary screen, biochemical, turbidity, absorbance 650 nm, single point. Protein disulfide-isomerase A6 (Homo sapiens), Q15084. AID 651711, 2012. inhibition, % at 9.99 µM. 90 min. 350,000 compounds, 0.05% hits;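 active = mean replicate inhibition above about 25%, with every replicate also reaching it, limit read from the data, passing the limit was not always enough; inconclusive = only one of those two criteria met; inactive = neither criterion met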
HDAC3 inhib – HDAC3 deacetylase inhibitors, primary screen, biochemical, fluorescence, cell-free homogeneous. recombinant HDAC3, fluorogenic peptide/trypsin coupled. 320,000 compounds, 0.15% hits. inhibition, % at 8.3 µM. Histone deacetylase 3 (Homo sapiens), O15379. AID 2718, 2010; in the data active = inhibition above about 26%, passing the limit was not always enough; inconclusive = no clear call, values can overlap the other calls
PDI inh – inhibitors of human PDI, primary screen, biochemical, turbidity, single point, plate reader; Protein disulfide-isomerase (Homo sapiens), P07237; PDI insulin aggregation turbidity, A650, 90 min; inhibition, % at 10 µM; 350,000 compounds, 0.052% hits;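 active = mean inhibition across replicates of 30% or more, whatever share of single replicates reach that level; inconclusive = mean inhibition below 30% while every single replicate reaches 30%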
SIRT5 block – SIRT5 desuccinylase inhibitors, primary screen, biochemical, fluorescence imaging, single point, set 5; Purified SirT5, succinyl-peptide AMC, trypsin-coupled fluorescence; NAD-dependent protein deacylase sirtuin-5, mitochondrial (Homo sapiens), Q9NXA8; 330,000 compounds, 1.1% hits; inhibition, % at 15 µM; in the data active = inhibition above about 15%; inconclusive = no clear call, values can overlap the other calls
Target sequence (Q9NXA8 whole entry, looked up): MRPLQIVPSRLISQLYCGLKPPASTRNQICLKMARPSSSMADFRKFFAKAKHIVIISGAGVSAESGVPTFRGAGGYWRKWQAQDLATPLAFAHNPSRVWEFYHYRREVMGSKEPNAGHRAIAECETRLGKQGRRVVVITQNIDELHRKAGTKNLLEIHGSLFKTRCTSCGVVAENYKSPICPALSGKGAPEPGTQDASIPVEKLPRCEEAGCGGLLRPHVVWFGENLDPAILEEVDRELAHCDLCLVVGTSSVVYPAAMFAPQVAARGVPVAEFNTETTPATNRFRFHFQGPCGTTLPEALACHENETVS
ERAP1 inh – human ERAP1 aminopeptidase inhibitors, primary screen, biochemical, single point, plate reader | recombinant ERAP1, Leu-AMC fluorescence, 60 min | inhibition, % at 10.7 µM | 340,000 compounds, 0.15% hits | AID 652197, 2013;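 active = mean replicate inhibition of at least 30%, or all replicates individually reaching that 30% level; inactive = mean below 30% and not every replicate reaching it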
A number is an active result; . = inactive; ? = inconclusive; / = not tested or not shown; ! = not confirmed by another sample. Shown is part of a subset that was picked to be rich in hits.

SMILES	ERp5 block	HDAC3 inhib	PDI inh	SIRT5 block	ERAP1 inh
CCOC(=O)C1=CN(Cc2cccc(Br)c2)S(=O)(=O)N(C)C1C (stereo not drawn)	.	/	.	42.4	.
C[C@@H]1CCCCO[C@H](CN(C)C(=O)CCC(F)(F)F)[C@@H](C)CN([C@H](C)CO)C(=O)c2cc(NS(=O)(=O)c3ccccc3)ccc2O1	.	/	/	.	.
COc1cccc(CN(C)CCCn2cnc3c(SC)ncnc32)c1	.	/	.	15	.
Cc1c(Br)c(O)c(Br)c(O)c1/C=N/n1c(-c2ccccc2)n[nH]c1=S	.	.	.	30	.
O=C(Nc1ccncc1)C1CCN(S(=O)(=O)c2cccc(C(F)(F)F)c2)CC1	27	.	.	.	.
Cc1noc(C)c1NC(=O)Nc1ccc2c(c1)C(=O)N([C@H](C)CO)C[C@H](C)[C@@H](CN(C)C(=O)c1ccccc1)OCCCC[C@H](C)O2	.	/	/	.	.
Cc1cccc(Oc2ccc(S(=O)(=O)N3CCCCC3)cc2N)c1	.	.	.	.	.
C[C@@H]1CN([C@H](C)CO)C(=O)c2cc(NC(=O)Cc3ccccc3)ccc2O[C@H]1CN(C)S(=O)(=O)c1ccc(F)cc1	.	/	/	.	.
Cc1ccc2c(c1)C1C=CCC1C(C(=O)O)N2 (stereo not drawn)	/	.	/	/	/
C[C@@H]1CN([C@H](C)CO)C(=O)c2cc(NS(C)(=O)=O)ccc2O[C@@H](C)CCCCO[C@@H]1CN(C)C(=O)NC1CCCCC1	/	/	/	.	.
CC(C)NC(=O)N1CC2(C1)[C@H](c1ccccc1)[C@@H](CO)N2Cc1cccnc1	.	/	/	.	.
Cc1noc(C)c1NC(=O)N[C@@H]1CC[C@H](CCNC(=O)C2CC2)O[C@@H]1CO	.	/	/	.	.
C[C@H](CO)N1C[C@H](C)[C@@H](CN(C)Cc2ccc(Cl)c(Cl)c2)Oc2ccc(NC(=O)CCCCCC(=O)Nc3ccccc3N)cc2CC1=O	.	/	/	26	.
C[C@@H]1CN([C@@H](C)CO)S(=O)(=O)c2ccc(/C=C/c3ccccc3)cc2O[C@@H]1CN(C)C(=O)C1CC1	.	/	/	17	.
C[C@@H]1CN([C@H](C)CO)C(=O)c2cc(NC(=O)Nc3ccc(C(F)(F)F)cc3)ccc2O[C@@H]1CN(C)C(=O)Nc1ccc2c(c1)OCO2	.	/	/	15	.
CCCCCCCCN1C(=O)[C@H](CC(=O)NCC2CCCCC2)C[C@@]2(C(=O)OCC)CCC=C12	.	/	/	21.8	/
CCOc1ccc(C=NNc2ccc(S(=O)(=O)Nc3ccccc3C(=O)O)cc2[N+](=O)[O-])cc1OC	/	/	.	/	/
COc1cc(C=NNc2ccc(S(=O)(=O)Nc3ccccc3C(=O)O)cc2[N+](=O)[O-])ccc1O	.	.	.	22	.
CCCC#Cc1ccc2c(c1)O[C@@H](CN(C)C(=O)NC(C)C)[C@@H](C)CN([C@@H](C)CO)S2(=O)=O	.	/	/	.	.
COc1ccc(OC)c(C(=O)COC(=O)CNC(=O)c2ccccc2)c1	.	.	.	15.1	.
COc1cccc(S(=O)(=O)Nc2ccc3c(c2)[C@H]2C[C@@H](CC(=O)NCc4ccc(Cl)cc4)O[C@H](CO)[C@H]2O3)c1	.	/	/	.	.
C[C@H](CO)N1C[C@H](C)[C@H](CN(C)C(=O)CN(C)C)Oc2ncc(C#Cc3ccccc3)cc2C1=O	.	/	/	.	.
C[C@@H]1CN([C@H](C)CO)C(=O)c2cc(NS(=O)(=O)c3ccccc3)ccc2O[C@@H](C)CCCCO[C@@H]1CN(C)Cc1ccc(Cl)c(Cl)c1	.	/	/	15!	.
Cc1c(NC(=O)Cc2cccs2)cccc1[N+](=O)[O-]	.	.	.	.	.
O=C(Nc1cc(S(=O)(=O)N2CCOCC2)ccc1N1CCOCC1)c1cc2c(s1)CCC2	.	.	.	16.6	/
SMILES	ERp5 block	HDAC3 inhib	PDI inh	SIRT5 block	ERAP1 inh
C[C@H]1CN([C@@H](C)CO)C(=O)c2cc(NC(=O)C3CCCCC3)ccc2O[C@H]1CN(C)C(=O)Nc1ccc(F)cc1	.	/	/	.	.
O=C(N[C@H]1CC[C@@H](CC(=O)N2CCCCC2)O[C@H]1CO)c1ccc2c(c1)OCO2	.	/	/	.	.
CCCN1C[C@@H](C)[C@H](OC)CN(C)C(=O)c2cc(NC(=O)c3cnccn3)ccc2OC[C@H]1C	.	/	/	17	/
O=C(Nc1cc(F)ccc1F)N1CC(=O)N2[C@H](C1)[C@H](c1ccc(C#CC3CCCC3)cc1)[C@@H]2CO	.	/	/	.	.
O=C(NC(Cc1ccc(O)cc1)C(=O)N=Nc1c(O)[nH]c2ccccc12)c1ccccc1 (stereo not drawn)	.	/	44.9	.	.
CC(C)(C)CC(C)(C)c1ccc(OCCOCC[N+](C)(C)Cc2ccccc2)cc1	.	40	.	.	.
CC(=O)c1ccc2c(c1)C1C=CCC1C(C(=O)O)N2 (stereo not drawn)	.	/	.	32.2	.
C[C@@H]1CCCCO[C@H](CN(C)CC2CCCCC2)[C@H](C)CN([C@@H](C)CO)C(=O)c2cc(NS(=O)(=O)c3ccc(F)cc3)ccc2O1	.	/	/	.	.
CC(=O)Nc1cccc(/C(C)=N/Nc2ccc(S(=O)(=O)Nc3ccccc3C(=O)O)cc2[N+](=O)[O-])c1	.	/	.	21	.
CC(C)NC(=O)Nc1ccc2c(c1)C(=O)N([C@@H](C)CO)C[C@H](C)[C@H](CN(C)Cc1ccc3c(c1)OCO3)O2	.	/	/	.	.
C[C@@H]1CN([C@H](C)CO)C(=O)c2cc(NS(=O)(=O)c3ccc(Cl)cc3)ccc2O[C@@H](C)CCCCO[C@@H]1CN(C)Cc1ccccc1	.	/	/	21	.
C[C@@H]1CN([C@@H](C)CO)C(=O)CCCn2cc(nn2)CO[C@@H]1CN(C)S(=O)(=O)c1ccc(F)cc1	.	/	/	.	.
CCC(=O)Nc1ccc2c(c1)C(=O)N(C)C[C@@H](OC)[C@H](C)CN(Cc1cccc(F)c1)[C@H](C)CO2	.	/	/	.	.
CC(C)C[C@H](NC(=O)c1nc[nH]c1C(=O)N[C@@H](CC(C)C)C(=O)OC(C)(C)C)C(=O)OC(C)(C)C	.	.	.	.	.
C[C@@H]1CN([C@H](C)CO)C(=O)c2cc(NC(=O)Nc3ccc4c(c3)OCO4)ccc2O[C@H]1CN(C)C(=O)Nc1ccc(C(F)(F)F)cc1	.	/	/	.	.
O=C(CNC(=O)Cc1ccccc1)N=Nc1c(O)[nH]c2ccccc12	.	.	.	.	.
NCCCn1c(C(=O)c2cc(Cl)c(N)c(Cl)c2)c2ccccc2[n+]1[O-]	.	.	.	40.3	.
C[C@@H]1CN([C@@H](C)CO)C(=O)CCCn2nncc2CO[C@@H]1CN(C)S(=O)(=O)c1ccc(Cl)cc1	.	/	.	.	.
CCCNC(=O)N(C)C[C@@H]1Oc2ncc(C#CC3(O)CCCC3)cc2C(=O)N([C@H](C)CO)C[C@H]1C	.	/	/	.	.
COc1cccc(NC(=O)N(C)C[C@H]2Oc3ncc(C4=CCCCC4)cc3C(=O)N([C@H](C)CO)C[C@@H]2C)c1	.	/	/	20	.
CCOC(=O)C1=C(CN2CCOCC2)NC(=O)NC1c1cccc([N+](=O)[O-])c1 (stereo not drawn)	.	.	.	16	.
C[C@H]1CCCCO[C@H](CN(C)Cc2ccc(C(F)(F)F)cc2)[C@@H](C)CN([C@@H](C)CO)C(=O)c2cc(NS(=O)(=O)c3ccccc3)ccc2O1	.	/	/	20	.
C[C@H]1CCCCO[C@H](CN(C)S(=O)(=O)c2cccs2)[C@@H](C)CN([C@@H](C)CO)C(=O)c2cc(NS(C)(=O)=O)ccc2O1	.	/	/	.	.
